From PubChem BioAssay (NCATS) come the findings set out here.

Experiment [1] is described as follows: Cell Viability - LYMP2-006 (AID 978). Further: series mostly up to about 92 µM; on the % scale 0 is the no-effect control and ±100 the full control effect; nearly all actives have a fitted effect of over 60% in size. The essentials:
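Human lymphoblastoid cells (LYMP2-006), 2500/well in complete medium, were treated with compound for 24 hr at 37 C. Cellular ATP was read by CellTiter-Glo luminescence after 30 min, and AC50 values came from Hill-equation fits of concentration-response data.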

Experiment [2] in a line: Cell Viability - LYMP2-008 (AID 980). Further: on the % scale 0 is the no-effect control and ±100 the full control effect; nearly all actives have a fitted effect of over 60% in size. Summed up:
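Human lymphoblastoid cells (2500/well) were plated, held 5 hr at 37 C, then exposed to compounds for 24 hr at 37 C in complete medium. Intracellular ATP was read by CellTiter-Glo luminescence; AC50 from Hill-fitted concentration-response.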

A short description of experiment [3]: Cell Viability - LYMP2-012 (AID 982).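 Further: cellular ATP by luciferase luminescence where a drop means cytotoxicity; cells exposed to compound for one day before reading; 0% = DMSO only and full loss = 92 µM tetraoctylammonium bromide; nearly all actives have a fitted effect of over 55% in size.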
The nature of experiment [4]: Cell Viability - LYMP2-014 (AID 983).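 Further: series mostly up to about 92 µM; plate controls were DMSO only for no effect and 92 µM tetraoctylammonium bromide for full effect; nearly all actives have a fitted effect of over 50% in size.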 Summed up: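 Human lymphoblastoid cells (2500/well) were pre-incubated 5 hr at 37 C, then exposed to compounds in complete medium for 24 hr at 37 C. Intracellular ATP was read by CellTiter-Glo luminescence after 30 min at room temperature; AC50 from Hill fits.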
Experiment [5] is described as follows: Cell Viability - LYMP2-016 (AID 984). Further: on the % scale 0 is the no-effect control and ±100 the full control effect; nearly all actives have a fitted effect of over 55% in size. Summed up:
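Human lymphoblastoid LYMP2-016 cells, 2500 per well, treated with compounds for 24 h at 37 C. Viability read as intracellular ATP by CellTiter-Glo luminescence after 30 min at room temperature; AC50 from Hill fits of concentration-response.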

Experiment [6] in a line: Cell Viability - LYMP2-020 (AID 986).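 Further: series mostly up to about 92 µM; plate controls were DMSO only for no effect and tetraoctylammonium bromide at 92 µM for full effect; nearly all actives have a fitted effect of over 55% in size.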 Summed up:
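Human lymphoblastoid cells, 2500/well, were pre-incubated 5 hr at 37 C, then exposed to compounds for 24 hr at 37 C in complete medium. Intracellular ATP was read by CellTiter-Glo luminescence, and AC50 was derived by Hill fitting of concentration-response data.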

The nature of experiment [7]: Cell Viability - LYMP2-022 (AID 987).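 Further: 0% = DMSO alone and full effect = tetraoctylammonium bromide at 92 µM; nearly all actives have a fitted effect of over 55% in size.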 The essentials: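 Human lymphoblastoid cells, 2500/well, preincubated 5 hr at 37 C, then exposed to compounds over a concentration range for 24 hr at 37 C in complete medium. Viability read as intracellular ATP by CellTiter-Glo luminescence after 30 min at room temperature; AC50 from Hill fits.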
Experiment [8] can be described thus: Cell Viability - LYMP2-024 (AID 988).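 Further: plate controls were DMSO only for no effect and 92 µM tetraoctylammonium bromide for full effect; nearly all actives have a fitted effect of over 60% in size.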 The essentials:
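Human lymphoblastoid cells (2500/well) in complete medium were preincubated 5 hr at 37 C, then exposed to compounds for 24 hr at 37 C. Intracellular ATP was read by CellTiter-Glo luminescence; AC50 from Hill-equation fits of concentration-response data.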

A short description of experiment [9]: Cell Viability - LYMP2-026 (AID 989). Further: on the % scale 0 is the no-effect control and ±100 the full control effect; nearly all actives have a fitted effect of over 50% in size. The essentials:
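Human lymphoblastoid cells (2500/well) in complete medium were preincubated 5 hr at 37 C, then exposed to compounds for 24 hr at 37 C. Cellular ATP was read by CellTiter-Glo luminescence; AC50 from Hill-equation fits of concentration-response data.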

A short description of experiment [10]: Cell Viability - LYMP1-002 - Assay at 40 hr (AID 994).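 Further: 0% = DMSO only and full inhibition = 92 µM tetraoctylammonium bromide; nearly all actives have a fitted effect of over 60% in size.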 The essentials:
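Human lymphoblastoid cells, 2500/well in complete medium, were preincubated 5 hr at 37 C, then exposed to compounds for 40 hr at 37 C. Intracellular ATP was read by CellTiter-Glo luminescence after 30 min at room temperature; AC50 from Hill-equation fits.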

The nature of experiment [11]: qHTS Assay for Identification of Small Molecule Inducers of Hypoxia Response (AID 2120; active means well fitted curve in the direction sought with a large enough effect in the signal ratio, with a control signal flat, not every such curve was filed as active; the % refers to the signal ratio; further: 0% is about no effect). Summed up: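 HRE-beta-lactamase reporter in CellSensor HRE-bla ME-180 cells, 2500 cells/well in Opti-MEM with 0.5% dialyzed FBS; compounds tested as titration series, 17 h at 37 degrees C. CCF4 substrate 2.5 h at room temperature; AC50 from 460/530 nm ratio.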
For experiment [12], the target named is Estrogen receptor (Homo sapiens) (UniProt P03372). As to the kind of experiment: qHTS assay for small molecule antagonists of estrogen receptor alpha signaling (AID 588513; active means well fitted curve in the direction sought with a large enough effect in the signal ratio, with a control signal flat, not every such curve was filed as active; the % refers to the signal ratio; further: on the % scale 0 is the no-effect control and ±100 the full control effect). Summed up:
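ER-alpha-UAS-bla GripTite HEK 293 cells in 2% charcoal/dextran-treated FBS medium; compounds titrated (1:2, duplicate), then stimulated with 0.5 nM 17-beta-estradiol for 18 h at 37C. CCF4 beta-lactamase fluorescence; Hill-fit IC50 and efficacy.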
A general note: qHTS replaces the single test concentration by a dilution series.

The target in experiment [13] is Bile acid receptor (Homo sapiens) (UniProt Q96RI1). As to the kind of experiment: qHTS assay for small molecule antagonists of farnesoid X receptor signaling (AID 588526; calls by dose curve; further: on the % scale 0 is the no-effect control and ±100 the full control effect). Summed up:
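Beta-lactamase reporter antagonist mode: HEK293T FXR-UAS-bla cells, titrated compound, CDCA stimulation, 16 h 37 C, CCF4 dye 2 h RT. Data normalized to CDCA 50 uM and DMSO; Hill-fit IC50.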

Experiment [14] shares this target. In words: qHTS assay for small molecule agonists of farnesoid X receptor signaling (AID 588527; calls by dose curve;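 further: series mostly up to about 77 µM; 0% = vehicle basal and 100% = reference agonist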). The note with it: HEK293T FXR-UAS-bla, beta-lactamase ratio, 16 h; stronger effect = higher value. Summed up:
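Quantitative HTS used FXR-UAS-bla HEK293T cells with 16 h compound incubation at 37 C. EC50 values came from concentration-response curves normalized to chenodeoxycholic acid.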

The target of experiment [15] is Peroxisome proliferator-activated receptor delta (Homo sapiens) (UniProt Q03181). As to the kind of experiment: qHTS assay for small molecule agonists of peroxisome proliferator-activated receptor delta signaling (AID 588534; calls by dose curve;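 further: 0% = DMSO basal wells and 100% = positive control agonist at 10 µM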). Summed up:
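Cell-based beta-lactamase reporter assay run in agonist mode: cells seeded and incubated 5 hrs at 37 C, compounds added and incubated 18 hrs at 37 C. CCF4 dye fluorescence read after 2 hrs at RT; EC50 and efficacy from Hill fits.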

Experiment [16] can be described thus: qHTS assay for small molecule antagonists of peroxisome proliferator-activated receptor delta signaling (AID 588535; active means well fitted inhibition curve with a large enough effect in the signal ratio, with a control signal flat, not every such curve was filed as active; the % refers to the signal ratio;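 on max response: cells co-treated with a PPAR-delta agonist as stimulator during compound exposure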). The note with it: HEK293T PPARd-UAS-bla, beta-lactamase FRET ratio, 18 h; 460 nm channel. The essentials: (§1)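 Cell-based beta-lactamase assay in antagonist mode: 4000 HEK293T PPAR-delta-UAS-bla cells per well, 5 hr preincubation then 18 hr compound incubation at 37 C. IC50 obtained by Hill equation fitting.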

Experiment [17] addresses Peroxisome proliferator-activated receptor delta (Homo sapiens) (UniProt Q03181). The experiment is described as above. The essentials: as §1
A short description of experiment [18]: qHTS assay for small molecule agonists of retinoid X receptor alpha signaling (AID 588544). Particulars: HEK293T RXRa-UAS-bla, beta-lactamase reporter, 18 h; 530 nm emission.
The target of experiment [19] is Thyroid hormone receptor beta (Homo sapiens) (UniProt P10828). In words: qHTS assay for small molecule agonists of thyroid hormone receptor beta signaling (AID 588545; calls by dose curve). Summed up: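 In this cell-based screen, titrated compounds act on HEK 293 cells held in medium with 2% charcoal/dextran FBS, NEAA and pyruvate for 18 hrs at 37 C. Responses are expressed relative to T3 (10 nM) as 100% and basal DMSO as 0%.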
Chain of Thyroid hormone receptor beta (Homo sapiens) (P10828 whole entry, looked up): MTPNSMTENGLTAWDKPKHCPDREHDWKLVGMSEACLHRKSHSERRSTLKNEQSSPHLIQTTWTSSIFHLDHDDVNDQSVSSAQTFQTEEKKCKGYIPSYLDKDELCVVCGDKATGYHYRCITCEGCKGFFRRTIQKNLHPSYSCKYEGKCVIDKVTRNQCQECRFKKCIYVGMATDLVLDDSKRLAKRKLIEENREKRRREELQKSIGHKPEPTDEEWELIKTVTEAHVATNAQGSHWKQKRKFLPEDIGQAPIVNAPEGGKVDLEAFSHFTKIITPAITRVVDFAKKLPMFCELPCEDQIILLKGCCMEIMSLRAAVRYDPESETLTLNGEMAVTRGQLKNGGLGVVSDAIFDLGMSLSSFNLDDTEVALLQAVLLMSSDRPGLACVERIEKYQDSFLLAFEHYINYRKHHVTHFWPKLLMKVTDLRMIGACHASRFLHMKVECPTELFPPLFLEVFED

A short description of experiment [20]: qHTS assay for small molecule antagonists of retinoid X receptor alpha signaling (AID 588546; active means well fitted inhibition curve with a large enough effect in the signal ratio, with a control signal flat, not every such curve was filed as active; the % refers to the signal ratio;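 further: cells stimulated with 9-cis-retinoic acid as agonist; on the % scale 0 is the no-effect control and ±100 the full control effect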). The note with it: HEK293T RXRa-UAS-bla, beta-lactamase ratio, antagonist mode; measured here: W530 green channel, cytotoxicity proxy. Summed up: (§2)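 Beta-lactamase reporter inhibition, read as CCF4 fluorescence ratio (ex 405, em 460/530 nm) after 2 h at RT. HEK293T UAS-bla cells, 2500/well, were stimulated with 9-cis-RA at 500 or 100 nM final alongside test compound for 18 h at 37 C.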

Experiment [21] deals with Retinoic acid receptor RXR-alpha (Homo sapiens) (UniProt P19793). The experiment is described as above. Particulars: HEK293T RXRa-UAS-bla, beta-lactamase ratio, antagonist mode. The essentials: as §2
Chain of Retinoic acid receptor RXR-alpha (Homo sapiens) (P19793 whole entry, looked up): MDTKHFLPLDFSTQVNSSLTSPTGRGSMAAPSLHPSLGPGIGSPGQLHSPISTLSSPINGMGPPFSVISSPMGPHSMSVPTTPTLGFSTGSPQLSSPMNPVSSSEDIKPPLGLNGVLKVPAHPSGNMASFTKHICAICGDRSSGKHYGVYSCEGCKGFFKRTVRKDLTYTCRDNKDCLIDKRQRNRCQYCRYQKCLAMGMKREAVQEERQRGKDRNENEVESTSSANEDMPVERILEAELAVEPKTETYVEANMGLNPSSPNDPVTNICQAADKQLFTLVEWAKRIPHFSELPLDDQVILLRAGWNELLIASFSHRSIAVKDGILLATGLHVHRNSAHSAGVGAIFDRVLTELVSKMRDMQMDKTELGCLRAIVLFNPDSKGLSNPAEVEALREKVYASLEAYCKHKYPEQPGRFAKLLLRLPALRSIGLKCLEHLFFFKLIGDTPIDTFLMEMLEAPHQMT
For experiment [22], the target named is Thyroid hormone receptor beta (Homo sapiens) (UniProt P10828). As to the kind of experiment: qHTS assay for small molecule antagonists of thyroid hormone receptor beta signaling (AID 588547; active means well fitted inhibition curve with a large enough effect in the signal ratio, with a control signal flat, not every such curve was filed as active; the % refers to the signal ratio;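 further: cells stimulated with 0.4 nM T3 agonist during compound exposure; series mostly up to about 77 µM; on the % scale 0 is the no-effect control and ±100 the full control effect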). The note with it: TR-UAS-bla HEK293, beta-lactamase ratio, antagonist mode, 18 h. The essentials: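 Inhibition of T3-driven (0.4nM final) beta-lactamase reporter activity was measured over 0.59 nM to 92 uM compound after 18 h at 37 C. The cells were GripTite HEK293 TR-UAS-bla in charcoal/dextran-stripped serum, with CCF4 ratio read-out and IC50 from Hill fits.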

Several values for one entry are separate records, joined by “and”; a condition that tells them apart may be missing. Equal values may be shown once. Records with an inconclusive call do not appear. Activity calls are given as the source filed them. Unless noted, the call rests on the fitted dose curve; in most records, active means well fitted cell-killing curve with a large enough effect; inconclusive means small, poorly fitted or top-dose-only effect; inactive means flat fitted curve, though single readings scatter.

Chain of Peroxisome proliferator-activated receptor delta (Homo sapiens) (Q03181 whole entry, looked up): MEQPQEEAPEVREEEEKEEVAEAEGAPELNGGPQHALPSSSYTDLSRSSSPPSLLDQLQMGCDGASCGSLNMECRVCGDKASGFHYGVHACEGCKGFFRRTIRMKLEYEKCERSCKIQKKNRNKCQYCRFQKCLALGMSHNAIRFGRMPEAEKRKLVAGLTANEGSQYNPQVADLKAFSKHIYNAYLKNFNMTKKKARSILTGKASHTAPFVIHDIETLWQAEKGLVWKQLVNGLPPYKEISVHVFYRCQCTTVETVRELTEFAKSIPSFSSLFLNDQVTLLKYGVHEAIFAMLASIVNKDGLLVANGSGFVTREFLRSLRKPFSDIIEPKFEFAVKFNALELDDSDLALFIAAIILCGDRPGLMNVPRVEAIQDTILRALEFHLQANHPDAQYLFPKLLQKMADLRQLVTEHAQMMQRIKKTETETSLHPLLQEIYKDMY
Chain of Bile acid receptor (Homo sapiens) (Q96RI1 whole entry, looked up): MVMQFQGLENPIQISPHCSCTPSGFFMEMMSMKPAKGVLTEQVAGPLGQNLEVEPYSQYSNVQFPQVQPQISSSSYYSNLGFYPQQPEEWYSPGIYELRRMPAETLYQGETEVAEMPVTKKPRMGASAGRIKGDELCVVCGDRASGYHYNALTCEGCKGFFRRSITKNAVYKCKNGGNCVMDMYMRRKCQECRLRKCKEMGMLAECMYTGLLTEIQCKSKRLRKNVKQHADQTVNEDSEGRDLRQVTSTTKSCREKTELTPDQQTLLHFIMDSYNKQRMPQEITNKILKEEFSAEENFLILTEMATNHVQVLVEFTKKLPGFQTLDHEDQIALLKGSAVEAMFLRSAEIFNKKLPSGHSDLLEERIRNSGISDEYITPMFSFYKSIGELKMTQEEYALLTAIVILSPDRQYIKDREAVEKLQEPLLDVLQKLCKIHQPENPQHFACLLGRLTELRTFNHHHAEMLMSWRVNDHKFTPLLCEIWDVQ
Chain of Estrogen receptor (Homo sapiens) (P03372 whole entry, looked up): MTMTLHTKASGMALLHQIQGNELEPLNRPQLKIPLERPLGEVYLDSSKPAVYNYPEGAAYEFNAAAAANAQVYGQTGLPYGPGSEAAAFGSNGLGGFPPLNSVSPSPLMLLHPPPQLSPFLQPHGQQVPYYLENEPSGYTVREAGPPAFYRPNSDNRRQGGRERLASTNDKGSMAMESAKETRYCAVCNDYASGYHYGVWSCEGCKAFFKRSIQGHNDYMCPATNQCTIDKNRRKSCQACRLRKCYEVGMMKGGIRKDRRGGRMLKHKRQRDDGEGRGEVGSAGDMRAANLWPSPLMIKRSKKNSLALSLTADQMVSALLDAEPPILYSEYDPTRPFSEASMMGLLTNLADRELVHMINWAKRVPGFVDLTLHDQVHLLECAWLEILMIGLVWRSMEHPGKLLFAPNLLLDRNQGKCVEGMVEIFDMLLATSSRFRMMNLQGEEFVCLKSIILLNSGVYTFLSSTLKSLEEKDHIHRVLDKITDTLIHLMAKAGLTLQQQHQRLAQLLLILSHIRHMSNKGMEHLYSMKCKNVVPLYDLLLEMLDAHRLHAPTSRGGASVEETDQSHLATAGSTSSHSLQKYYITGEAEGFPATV

Regarding `CCCOC(=O)c1ccccc1C(=O)OCCC`, the Potency entry in [1], in experiment [2], in experiment [3], in experiment [4], in experiment [5] and in [6] was “inactive” in each case. The Potency entry in experiment [7], in experiment [8], in experiment [9], in experiment [10], in experiment [12] and in [17] was “inactive” throughout. Also, the call in experiment [11], in experiment [13], in experiment [15] and in experiment [19] was inactive. Also, in experiment [14], the activation is -0.825% (inactive) and -0.41% (inactive). The max response was 2.17% in experiment [16]; 8.06% and -8.01% in experiment [18]; 3.93% and -2.34% in [20]; -20.7% (inactive) and -19.5% (inactive) in experiment [21]. Moreover, the activity change % (negative = inhibition) in experiment [22] is 0.697% (inactive) and -6.62% (inactive).
